Experiment [1] in a line: compound effects on lung adenocarcinoma cell viability – A549, calcein-AM fluorescence, 48 h, basal, profiling panel (AID 1162). The note with it: higher = more signal.
Experiment [2] can be described thus: compound effects on differentiated 3T3-L1 adipocyte viability – cell-based, 3T3-L1 adipocytes, calcein-AM fluorescence, 48 h, basal, profiling panel (AID 1163). As to conditions: 3T3-L1 adipocytes viability, higher = more signal.
The nature of experiment [3]: compound effects on hepatocellular carcinoma cell viability – HepG2, calcein-AM fluorescence, 48 h, basal, profiling panel (AID 1164). The note with it: higher = more signal.
The nature of experiment [4]: compound effects on multiple myeloma cell viability – MM1S, calcein-AM fluorescence, 48 h, basal, profiling panel (AID 1165). As to conditions: higher = more signal.
A short description of experiment [5]: calcein-AM signal in unstimulated myeloma cells – cell-based, calcein-AM fluorescence, 48 h, PK04 Diversity Set, profiling panel (AID 1166).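 Also: cells grown under basal conditions without added stimulus.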 The note with it: RPMI8226 myeloma viability, higher = more signal.
A short description of experiment [6]: JC-1 mitochondrial signal, unstimulated HepG2 cells – cell-based, JC-1 fluorescence, 24 h, 100 nL compound, profiling panel (AID 1167). As to conditions: HepG2 mitochondrial potential, higher = more signal.
Experiment [7] in a line: JC-1 mitochondrial signal, unstimulated adipocytes – cell-based, JC-1 fluorescence, 3T3-L1 adipocytes, 24 h, 100 nL compound, profiling panel (AID 1168). As to conditions: JC-1 mitochondrial fluorescence, higher = more signal, called active from +8 up or from −8 down.
The nature of experiment [8]: JC-1 mitochondrial signal, unstimulated myeloma cells – cell-based, JC-1 fluorescence, RPMI8226, 24 h, 100 nL compound, profiling panel (AID 1169). As to conditions: JC-1 mitochondrial potential fluorescence, higher = more signal.
A short description of experiment [9]: JC-1 mitochondrial signal, unstimulated MM1S myeloma – cell-based, JC-1 fluorescence, 24 h, 100 nL compound, profiling panel (AID 1170). As to conditions: MM1S mitochondrial potential, higher = more signal.
Experiment [10] is described as follows: resazurin metabolic signal in A549 cells – cell-based, resazurin fluorescence, 24 h, PK04 Diversity Set, profiling panel (AID 1171). The note with it: A549 viability, higher = more signal, called active from +8 up or from −8 down. Background: The colour change of resazurin is a common sign of viable cells or microbes.

The source made the active and inactive calls.
Also: test concentration not given here.

Consider `[N-]=[N+]=NCc1ccccc1[C@@H]1OC(c2ccc(OCCCO)cc2)=N[C@]1(CCS(=O)(=O)c1ccccc1)C(=O)NCc1ccccc1`, for which the z-score in experiment [1] was -0.137; in [2], 1.09; in experiment [3] it was 0.0616; in experiment [4], -0.158; in experiment [5], -1.04; in [6], -0.0428. The z-score in experiment [7] is 0.0135 (inactive); in [8], -0.143; in experiment [9], -0.979; in [10], 0.201 (inactive).
Take `CC(C)c1ccc(NN2C(C(O)c3cc(C(F)(F)F)cc(C(F)(F)F)c3)C=CC3C(=O)N(c4ccccc4)C(=O)C32)cc1` (stereo not given): the z-score in experiment [1] was -2.37; in [2], 0.15; in [3], -3.12; in experiment [4], -3.4; in experiment [5] it was -4.14; in [6], -2.69. Also, the z-score in [7] was -0.414 (inactive); in experiment [8] it was -0.873; in experiment [9], -1.57; in experiment [10], -2.11 (inactive).
With `C[C@]1(C(=O)NC2CC2)c2ccccc2C(=O)N(Cc2cc(C(F)(F)F)cc(C(F)(F)F)c2)[C@H]1c1ccc(CO)cc1`, the z-score in experiment [1] is 1.34; in experiment [2] it was 0.254; in experiment [3], 1.44; in [4] it was 0.274; in experiment [5], 0.56; in [6] it was 2.04. Further, the z-score in experiment [7] was -0.0278 (inactive); in [8], -0.105; in [9], -0.262; in [10], 0.89 (inactive).
In the case of `C=CCOC(=O)[C@@H]1[C@H]2C(=O)O[C@H](c3ccccc3)[C@H](c3ccccc3)N2[C@H](c2ccc(OCCOC(=O)[C@@H]3C[C@@H]4C(=O)N5CCC[C@H]5C(=O)N4[C@@H]3c3ccc(O)cc3)cc2)[C@@]12C(=O)Nc1ccc(I)cc12`, the z-score in [1] was 1.87; in experiment [2], 1.24; in [3], 0.502; in experiment [4] it was -0.573; in [5], 0.278; in [6], -1.6. Also, the z-score is 0.231 (inactive) in [7], -0.752 in [8], -1.25 in experiment [9] and -0.248 (inactive) in experiment [10].
With `COC(=O)[C@@]1(Cc2ccc(F)cc2)[C@@H]2[C@@H](CC(=O)[C@H]2CC(=O)C(=O)N(C)C)CN1C(=O)c1ccccc1`, the z-score in experiment [1] was -0.294; in [2], -1.19; in [3], 0.27; in experiment [4], -0.886; in experiment [5] it was -1.73; in experiment [6] it was 1.65. Besides, the z-score in experiment [7] was -0.554 (inactive); in experiment [8], -0.00425; in experiment [9] it was -1.92; in experiment [10], -2 (inactive).
With `C=C(COC)/C(=C/C[C@@H](OC(C)=O)c1ccc(CO)o1)c1cnc2ccccc2c1`, the z-score was -0.11 in [1]; 0.523 in experiment [2]; -0.856 in experiment [3]; 0.0139 in experiment [4]; -0.672 in experiment [5]; -0.733 in experiment [6]. Further, the z-score was -0.306 (inactive) in experiment [7], -0.33 in experiment [8], 1.33 in experiment [9] and -0.874 (inactive) in [10].
Consider `C=C(CCCC)C(=O)CC[C@H](OC(=O)c1cccnc1)c1ccccc1OCCO`, for which the z-score is 0.414 in experiment [1]; 1.54 in experiment [2]; -0.664 in experiment [3]; -3.22 in [4]; -1.65 in experiment [5]; 0.663 in [6]. In addition, the z-score was -0.916 (inactive) in experiment [7], -0.587 in experiment [8], -0.491 in experiment [9] and 1.1 (inactive) in experiment [10].
For the compound `COCCOC(=O)N1C(=O)[C@@]2(c3cc(C#CC4=CCCCC4)ccc31)[C@H](C(=O)Nc1nc3ccccc3s1)[C@H]1C(=O)O[C@H](c3ccccc3)[C@H](c3ccccc3)N1[C@@H]2c1ccccc1OCCO`, the z-score in [1] was -0.812; in experiment [2], 2.14; in experiment [3] it was -0.789; in [4] it was -1.59; in experiment [5], -2.27; in [6] it was -2.7. Further, the z-score is -0.2 (inactive) in experiment [7], -0.849 in experiment [8], -1.29 in [9] and 0.163 (inactive) in experiment [10].
`CCOC(=O)[C@H]1CC=C2CC1C(=O)N1CCC[C@@H]1[C@@H]2O[Si](C)(C)C(C)(C)C` (stereo not given in full): the z-score in [1] is -1.63; in [2], 0.312; in [3], -1.43; in [4], -2.85; in experiment [5] it was -4.07; in experiment [6], -2.25. Besides, the z-score in experiment [7] was -1.07 (inactive); in experiment [8], -1.06; in experiment [9], 0.167; in experiment [10], 3.69 (inactive).
As for `COc1ccc(C(O)C2C=CC3C(=O)NC(=O)C3N2Nc2ccccn2)cc1` (stereo not given), the z-score was -0.483 in [1]; -0.0402 in experiment [2]; -0.454 in [3]; -0.632 in [4]; 0.202 in experiment [5]; -0.69 in experiment [6]. Also, the z-score in experiment [7] is -0.0063 (inactive); in experiment [8], -0.143; in experiment [9], 0.0564; in experiment [10], -0.582 (inactive).
In the case of `COc1ccc(C(=O)O[C@H]2CC[C@]3(C)C4=C(CCC3C2(C)C)[C@]2(C)CC[C@H]([C@H](C)CCCC(C)C)[C@@]2(C)CC4)cc1` (stereo not given in full), the z-score in experiment [1] was 0.373; in [2], 0.586; in experiment [3], 0.729; in [4], 0.41; in experiment [5] it was 0.784; in [6] it was 2.19. The z-score in [7] is 0.375 (inactive); in experiment [8], -0.0976; in experiment [9], -1.47; in experiment [10] it was 0.936 (inactive).
On to `COc1ccc(C(=O)Nc2ccc(CN3C(=O)[C@@]4(O[C@@H](CCO)[C@H]([Si](C)(C)c5ccc(OC)cc5)[C@H]4C)c4ccccc43)cc2)cc1`, for which the z-score in [1] is -4.06; in experiment [2] it was -0.736; in [3], -4.64; in [4], -2.64; in [5], -4.32; in experiment [6] it was -2.53. For the same compound, the z-score in experiment [7] was 1.16 (inactive); in experiment [8], -1.12; in experiment [9], -2.2; in [10], -3.84 (inactive).
With `Cc1ccc(S[C@]2(C(=O)NC(C)C)CC(=O)N(Cc3ccccc3Cl)[C@@H]2c2ccc(CO)cc2I)cc1`, the z-score in [1] is -0.0542; in experiment [2] it was -0.05; in [3] it was -0.125; in experiment [4], -2.71; in experiment [5], -1.58; in experiment [6] it was -1.08. The z-score in experiment [7] is -0.443 (inactive); in experiment [8], -0.195; in experiment [9], -1.6; in [10] it was 1.11 (inactive).
As for `CCOC(=O)C[C@H]1[C@H](OC(=O)c2cc3ccccc3oc2=O)[C@@H](NC(=O)Cc2ccc(OC)cc2)c2cc(OCCCO)ccc2N1C(=O)c1ccccc1`, the z-score was -0.172 in experiment [1]; 2.17 in experiment [2]; -0.56 in [3]; -0.0168 in experiment [4]; -0.606 in experiment [5]; -0.412 in experiment [6]. For the same compound, the z-score in experiment [7] is -0.111 (inactive); in [8] it was -0.135; in [9], -0.244; in [10] it was -0.714 (inactive).
For the compound `O=C1OCCC/C=C\[C@H]2OC34C=CCN(CCN5CCOCC5)C(=O)[C@H]3N(CCCO)C(=O)[C@@H]4C12` (stereo not given in full), the z-score in [1] was -0.235; in [2], 1.01; in [3] it was -0.631; in experiment [4] it was 1.19; in experiment [5], -0.87; in experiment [6], -1.01. Moreover, the z-score in experiment [7] was -0.734 (inactive); in experiment [8] it was 0.806; in [9], 0.486; in [10], 0.116 (inactive).

The record behind these values is PubChem BioAssay.
